Experimental data: PubChem BioAssay
Entries with a potency or affinity are not part of this list. Inconclusive results are not listed. The source made the active and inactive calls.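 How the source made its calls, unless noted: active means fitted half-maximal concentration for viability loss no higher than twice the top valid dose, in every repeat run; inconclusive means repeat runs disagree, flat partial loss, or poor curve fit; inactive means the rest.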

Columns and labels:
[1] = cytotoxicity in PAX8-dependent RMG-1 cells, dose response, cell-based, cherry-pick (AID 687029;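 active means signal drop whose fitted half-maximal concentration is at most twice the top valid dose, in every test run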;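 further: cells exposed to compound for 96 hours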)
[2] = cytotoxicity in IOSE-T80 ovarian epithelial cells, dose response, selectivity assay for PAX8 inhibitor project, cell-based, cherry-pick (AID 687032);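 further: cells exposed to compound for 96 h before reading; 0% = neutral control wells and -100% = 2 µM mitoxantrone kill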
[3] = inhibitors of CMV-promoter luciferase reporter, dose response, counter-screen for Pax8 inhibitor project, cell-based, HEK293, luminescence, dry powder (AID 743020;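 active means signal-lowering compounds whose fitted half-maximal concentration is at or below twice the top tested dose in every run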;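 further: HEK293 cells stably expressing the CMV luciferase reporter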)
[4] = non-specific cell cytotoxicity, dose response, cytotoxicity control for PAX8 inhibitor project, plate reader, dry powder samples (AID 743021; call rule not given here)

Cc1cccc(N(Cc2ccccc2)C(=O)CCl)c1
inactive: outcome [1] | outcome [2] | outcome [3]

CCN1CCN(Cc2ccc(NC(=O)c3cc(NC(=O)c4cncc(-c5ccc(C#N)cc5)c4)cc(OC)c3)cc2C(F)(F)F)CC1
inactive: outcome [1] | outcome [2] | outcome [3]

CN(C[C@H]1N[C@@H](CO)[C@@H]1c1ccc(C2=CCCC2)cc1)C(=O)c1ccncc1
inactive: outcome [1] | outcome [2] | outcome [3]

C#CCN(C[C@@H]1[C@@H](OC(=O)NCCCCCC)[C@@H](OC(=O)NCCCCCC)Cn2c(=O)ccc(=O)n21)S(=O)(=O)c1ccc(C)cc1
inactive: outcome [1] | outcome [2] | outcome [3]

CC[C@@H](C(=O)[C@@H](C)[C@@H](O)[C@H](C)CCc1ccc(C)c(O)c1C(=O)O)[C@H]1O[C@](CC)([C@H]2CC[C@](O)(CC)[C@H](C)O2)C[C@@H]1C
inactive: outcome [1] | outcome [2] | outcome [3]

Cc1cc(N/N=C/c2ccc(O)c(C)c2O)nc(-c2ccccc2O)n1
inactive: outcome [1] | outcome [2] | outcome [3]

CCSc1ccc(-c2cc(NC=O)c3ncc(-c4cccc(C(=O)NCCN(C)C)c4)n3c2)cc1
inactive: outcome [1] | outcome [2] | outcome [3]

C[C@H](CO)N1C[C@H](C)[C@@H](CN(C)C(=O)Nc2ccc3c(c2)OCO3)Oc2cc(C#Cc3ccncc3)ccc2S1(=O)=O
inactive: outcome [1] | outcome [2] | outcome [3]

CC(C)CN1CCN(C(=O)COC(=O)c2ccc(S(C)(=O)=O)c([N+](=O)[O-])c2)CC1
inactive: outcome [1] | outcome [2] | outcome [3]

O=C(O)c1ccc(N/N=C/c2ccc3nccnc3c2)cc1
inactive: outcome [1] | outcome [2] | outcome [3]

CCOc1ccccc1NC(=O)c1nc(S(=O)(=O)Cc2ccccc2)ncc1Cl
inactive: outcome [1] | outcome [2] | outcome [3]

Cc1nn(-c2nc3ccccc3[nH]2)c(=O)c2ccccc12
inactive: outcome [1] | outcome [2] | outcome [3]

COc1ccc(C(=O)NNC(=O)c2ccccn2)cc1
inactive: outcome [1] | outcome [2] | outcome [3]

O=C(Nc1cccc(NC(=O)c2ccc([N+](=O)[O-])o2)c1)c1ccco1
inactive: outcome [1] | outcome [2] | outcome [3]

COC(=O)C1=C(SC)N(c2ccccc2)C(c2ccccc2)CC1=O (configuration not stated)
inactive: outcome [1] | outcome [2] | outcome [3]

CC(C)N(CC(=O)Nc1ccc(Cl)cc1C(F)(F)F)C(=O)CCl
inactive: outcome [1] | outcome [2] | outcome [3]

O=C(NC1CCCCC1)C(c1cccnc1)N(C(=O)CCl)c1ccccc1Cl (configuration not stated)
inactive: outcome [1] | outcome [2] | outcome [3]

COc1cccc(/C=N/Nc2ccc(C(=O)O)cc2)c1O
inactive: outcome [1] | outcome [2] | outcome [3]

COc1ccccc1C#Cc1ccc([C@H]2[C@@H](CO)N(C(=O)C3CCCCC3)[C@H]2C#N)cc1
inactive: outcome [1] | outcome [2] | outcome [3]

COc1cc(OC)nc(-n2ncc(Br)c(Br)c2=O)n1
inactive: outcome [1] | outcome [2] | outcome [3]

COC(=O)C1=C(C)N(Cc2cccc(C(F)(F)F)c2)C(=NCC2CC2)NC1c1cccc(C(F)(F)F)c1 (configuration not stated)
inactive: outcome [1] | outcome [2] | outcome [3]

C=C1CC(Cn2cc(Br)c(=O)[nH]c2=O)(c2ccc(-c3ccccc3)cc2)OC1=O (configuration not stated)
inactive: outcome [1] | outcome [2] | outcome [3]

COc1ccc(C(C(=O)NC2CCCCC2)N(C(=O)CCl)c2ccc(C)cc2)cc1 (configuration not stated)
inactive: outcome [1] | outcome [2] | outcome [3]

O=C(CC1SC(=Nc2cccc3ccccc23)N(Cc2ccccn2)C1=O)Nc1ccccc1Br (configuration not stated)
inactive: outcome [1] | outcome [2] | outcome [3]

O=C(CCl)N=c1sccn1Cc1ccccc1Cl
inactive: outcome [1] | outcome [2] | outcome [3]

CN(C[C@H]1N[C@@H](CO)[C@@H]1c1ccc(C2=CCCC2)cc1)C(=O)c1ccc(F)cc1
inactive: outcome [1] | outcome [2] | activity change, negative = inhibition [3] 0.4% [at 8 µM]

COc1ccc(C(C(=O)NC2CCCCC2)N(C(=O)CCl)c2cccc(Cl)c2)cc1 (configuration not stated)
inactive: outcome [1] | outcome [2] | outcome [3]

O=C(NC1=CC(=O)c2ccccc2C1=O)c1ccccc1
inactive: outcome [1] | outcome [2] | outcome [3]

COc1cccc(N(C(=O)c2ccco2)c2nc(-c3sc(NC(=O)c4ccco4)nc3C)cs2)c1
inactive: outcome [1] | outcome [2] | outcome [3]

COc1ccccc1C(=O)Nc1nc2ccccc2s1
inactive: outcome [1] | outcome [2] | outcome [3]

CCN(CC)CC(C)(C)C(=O)/C=C/c1ccc(/C=C/C(=O)C(C)(C)CN(CC)CC)cc1
inactive: outcome [1] | outcome [2] | outcome [3] | outcome [4]

O=C(NCc1cccnc1)/C(=C\c1ccc(-c2ccc(Cl)c(Cl)c2)o1)S(=O)(=O)c1ccccc1
inactive: outcome [1] | outcome [2] | outcome [3] | outcome [4]

CCCCn1nc(C(=O)Nc2cc(C(F)(F)F)ccc2N2CCOCC2)ccc1=O
inactive: outcome [1] | outcome [2] | outcome [3] | outcome [4]

C=CC[C@H](CC(=O)N(CCO)Cc1ccccc1)C(=O)N[C@@H](COC(=O)[C@H](CC=C)CC(=O)OC(C)(C)C)Cc1c[nH]c2ccccc12
inactive: outcome [1] | outcome [2] | outcome [3] | outcome [4]

C[C@H]1CCCCO[C@@H](CN(C)Cc2ccc(C(F)(F)F)cc2)[C@@H](C)CN([C@@H](C)CO)C(=O)c2cc(NS(=O)(=O)c3ccc(Cl)cc3)ccc2O1
inactive: outcome [1] | outcome [2] | outcome [3] | outcome [4]

COc1cccc(/C=C2\SC(=S)N(CCC(=O)NCCc3ccc(O)cc3)C2=O)c1
inactive: outcome [1] | outcome [2] | outcome [3] | outcome [4]

COc1ccc(/C=C/c2nc3ccccc3n2C)cc1
inactive: outcome [1] | outcome [2] | outcome [3]

COC(=O)[C@@]12C[C@@H](CC(=O)N3CCN(C(=O)c4ccco4)CC3)C(=O)N(Cc3ccco3)C1=CCC(C)(C)C2
inactive: outcome [1] | outcome [2] | outcome [3] | outcome [4]

CCCN(CCC)Cc1c(C(=O)N/N=C/C(C)=C\c2ccco2)nnn1-c1nonc1N
inactive: outcome [1] | outcome [2] | outcome [3] | outcome [4]

CCCCCCN1C[C@@H](n2cc(-c3ccc(F)cc3)nn2)[C@H](O)C[C@@H]1c1ccc(Cl)cc1
inactive: outcome [1] | outcome [2] | outcome [3] | outcome [4]

O=C1C=CC(=C(c2ccc(O)cc2)c2ccc(O)cc2)C=C1
inactive: outcome [1] | outcome [2] | outcome [3] | outcome [4]

O=C(NCC1CCCO1)C(=Cc1cccc([N+](=O)[O-])c1)C(=O)NCC1CCCO1 (configuration not stated)
inactive: outcome [1] | outcome [2] | outcome [3] | outcome [4]

O=C(OCC(=O)N1CCN(C(=O)c2ccco2)CC1)c1cccc(S(=O)(=O)N2CCc3ccccc32)c1
inactive: outcome [1] | outcome [2] | outcome [3] | outcome [4]

COc1ccccc1N1CCN(Cc2cc(Br)c(O)c3ncccc23)CC1
inactive: outcome [1] | outcome [2] | outcome [3] | outcome [4]

COc1cccc(/C=N/NC(=O)c2ccc(N3CCCC3=O)cc2)c1
inactive: outcome [1] | outcome [2] | outcome [3] | outcome [4]

O=C(N/N=C/c1ccc(O)cc1)c1[nH]c2ccc(Br)cc2c1-c1ccccc1
inactive: outcome [1] | outcome [2] | outcome [3] | outcome [4]

O=C(Nc1cccc(NC(=O)c2ccccc2Cl)c1)c1ccc([N+](=O)[O-])o1
inactive: outcome [1] | outcome [2] | outcome [3] | outcome [4]

CC1(C)CC(=O)C=C(C#CC2(O)CCCCC2)C1
inactive: outcome [1] | outcome [2] | outcome [3]

C[C@@H]1CCCCO[C@H](CN(C)Cc2ccncc2)[C@H](C)CN([C@@H](C)CO)C(=O)c2cc(NC(=O)NC3CCCCC3)ccc2O1
inactive: outcome [1] | outcome [2] | outcome [3] | outcome [4]

Cc1ccc(C)c(N2CCN(C(=O)CCCCCn3c(=S)[nH]c4ccc(N5CCOCC5)cc4c3=O)CC2)c1
inactive: outcome [1] | outcome [2] | outcome [3] | outcome [4]

N=c1n(Cc2ccccc2)c2ccccc2n1CC(O)COc1ccc(Cl)cc1Cl (configuration not stated)
inactive: outcome [1] | outcome [2] | outcome [3] | outcome [4]

CCN(CC(=O)Nc1c(F)cccc1F)C(=O)c1cc(S(=O)(=O)N(CC)CC)ccc1N1CCCCC1
inactive: outcome [1] | outcome [2] | outcome [3] | outcome [4]

O=C(Nc1ccc(F)cc1)c1nc(S(=O)(=O)Cc2ccccc2)ncc1Cl
inactive: outcome [1] | outcome [2] | outcome [3] | outcome [4]

O=C(Nc1ccc(Cl)cc1)Nc1ccc(N2CCCC2)c(S(=O)(=O)Nc2ccccc2Cl)c1
inactive: outcome [1] | outcome [2] | outcome [3] | outcome [4]

C=C1C(=O)[C@@]23[C@H](O)C[C@@H]4C(C)(C)CC[C@H](O)[C@@]4(C)[C@@H]2CC[C@@H]1[C@H]3O
inactive: outcome [1] | outcome [2] | outcome [3] | outcome [4]

C=C(C)C(=O)OC1(C(F)(F)F)Oc2cc(C)ccc2NC1=O (configuration not stated)
inactive: outcome [1] | outcome [2] | outcome [3] | outcome [4]

CCC(OC(=O)c1ccc(S(C)(=O)=O)c([N+](=O)[O-])c1)C(=O)NC1C2CC3CC(C2)CC1C3 (configuration not stated)
inactive: outcome [1] | outcome [2] | outcome [3]

COc1ccc(S(=O)(=O)Nc2ccc3c(c2)C(=O)N([C@H](C)CO)C[C@H](C)[C@@H](CN(C)S(=O)(=O)c2ccc(C)cc2)OCCCC[C@H](C)O3)cc1
inactive: outcome [1] | outcome [2] | outcome [3] | outcome [4]

COc1ccc(O)c(/C=N/NC(=O)c2ccc(N3CCCC3=O)cc2)c1
inactive: outcome [1] | outcome [2] | outcome [3] | outcome [4]

COc1ccc(Br)cc1/C=C/C(=O)c1ccc(NC(C)=O)cc1
inactive: outcome [1] | outcome [2] | outcome [3] | outcome [4]

C[C@@H]1CCCCO[C@@H](CN(C)Cc2ccc(Cl)c(Cl)c2)[C@H](C)CN([C@@H](C)CO)C(=O)c2cc(NC(=O)CCC(F)(F)F)ccc2O1
inactive: outcome [1] | outcome [2] | outcome [3] | outcome [4]

C=C1C(=O)[C@]23C[C@H]1CC[C@H]2[C@]1(C)[C@@H](OC(C)=O)CC[C@@](C)(C(=O)OC)[C@H]1C[C@@H]3OC(C)=O
inactive: outcome [1] | outcome [2] | outcome [3] | activity change, negative = cytotoxicity [4] -15.7% [at 8 µM]

O=C(CCCN1C(=O)/C(=C/c2cccc(Br)c2)SC1=S)Nc1cccnc1
inactive: outcome [1] | outcome [2] | outcome [3] | outcome [4]

CS(=O)(=O)c1ccc(C(=O)OCC(=O)N2CCN(CCC3CCCCC3)CC2)cc1[N+](=O)[O-]
inactive: outcome [1] | outcome [2] | outcome [3]
